Results filed as inconclusive are left out. A call without a number means that no potency is given here. Active and inactive are the calls of the source. Calls come from the whole dose curve; as a rule, active = well fitted inhibition curve with a large enough effect; inconclusive = small, poorly fitted or top-dose-only effect; inactive = no such curve, though single readings can be large or run the other way.
target: N-terminal Xaa-Pro-Lys N-methyltransferase 1 (Homo sapiens) (UniProt Q9BV86); experiment: qHTS Assay for Inhibitors of N-terminal methyltransferase 1 (NTMT1): MTaseGlo Assay Confirmatory Screen, Round 1; conditions: Recombinant NTMT1, MTase-Glo SAH luminescence; series mostly up to 57.1 µM
Sequence (Q9BV86 whole entry, looked up): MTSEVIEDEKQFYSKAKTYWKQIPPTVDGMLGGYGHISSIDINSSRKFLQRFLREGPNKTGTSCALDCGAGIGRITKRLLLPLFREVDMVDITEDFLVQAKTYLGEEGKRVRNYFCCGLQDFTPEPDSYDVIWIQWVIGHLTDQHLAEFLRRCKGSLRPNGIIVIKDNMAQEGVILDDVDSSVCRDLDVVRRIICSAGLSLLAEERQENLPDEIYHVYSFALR
Summary of the method: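 Luminescence from MTase-Glo conversion of SAH to ATP measured activity after a 30 min RT reaction with 1 µM SPKRIA substrate, 100 µM SAM and 125 nM enzyme. Normalization used no-enzyme and DMSO controls, followed by Hill fitting.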
Potency is the fitted concentration of half-maximal effect.

Row | SMILES | Potency
1 | C=C1O[C@@](CO)(n2cnc3c(N)ncnc32)[C@H](O)[C@@H]1O | inactive
2 | CCCC(=O)Nc1ncnc2c1ncn2[C@@H]1O[C@@H]2COP(=O)(O)O[C@H]2[C@H]1OC(=O)CCC | inactive
3 | COc1cc2c(NC3CCN(C)CC3)nc(N3CCCN(C)CC3)nc2cc1OCCCCN | 15.3 µM (active)
4 | OC[C@H]1O[C@H](n2cnc3c(NC4CCCC4)nc(Cl)nc32)[C@@H](O)[C@@H]1O | inactive
5 | OC[C@H]1O[C@@H](n2cnc3c(N[C@H]4C[C@H]5CC[C@@H]4C5)ncnc32)[C@H](O)[C@@H]1O | inactive
6 | Nc1nc(Cl)nc2c1ncn2[C@@H]1O[C@H](CO)C(O)[C@H]1O (stereo partly specified) | inactive
7 | Nc1ncnc2c1ncn2[C@@H]1O[C@H](CO)[C@@H](O)[C@H]1O | inactive
8 | OCCNc1ncnc2c1ncn2[C@@H]1O[C@@H](CO)[C@H](O)[C@@H]1O | inactive
9 | Nc1[nH]c(=O)nc2c1ncn2C1OC(CO)C(O)C1O (stereo unspecified) | inactive
10 | Cn1cnc2c(ncn2[C@@H]2O[C@H](CO)[C@@H](O)[C@H]2O)c1=N | inactive
11 | CCCc1cc(C)[nH]c(=O)c1CNC(=O)c1cc(-c2ccc(N3CCN(C(C)C)CC3)nc2)cc2c1cnn2C(C)C | inactive
12 | Nc1nc(Nc2ccccc2)nc2c1ncn2[C@@H]1O[C@@H](CO)[C@H](O)[C@H]1O | inactive
13 | NC(=O)c1ccc[n+]([C@@H]2O[C@H](COP(=O)([O-])OP(=O)(O)OC[C@H]3O[C@@H](n4cnc5c(N)ncnc54)[C@H](O)[C@@H]3O)[C@@H](O)[C@H]2O)c1 | inactive
14 | Nc1ncnc2c1ncn2[C@H]1O[C@@H](CO)[C@@H](O)[C@H]1N | inactive
15 | COc1cc2c(NC3CCN(C)CC3)nc(N3CCCCC3)nc2cc1OCCCN(C)C | inactive
16 | COc1cc2c(NC3CCN(C(C)C)CC3)nc(N3CCCN(C)CC3)nc2cc1OCCCN1CCCC1 | inactive
17 | CNc1ncnc2c1ncn2[C@@H]1O[C@H](CO)[C@@H](O)[C@@H]1O | inactive
18 | OCC1OC(n2cnc3c(=S)nc[nH]c32)C(O)C1O (stereo unspecified) | inactive

Row | SMILES | Potency
19 | COc1cc2c(NC3CCN(C(C)C)CC3)nc(N3CCCN(C)CC3)nc2cc1OCCOCCN(C)C | inactive
20 | Nc1ncnc2c1ncn2[C@@H]1O[C@H](COP(=O)(O)OP(=O)(O)OP(=O)(O)OP(=O)(O)OC[C@@H]2O[C@H](n3cnc4c(N)ncnc43)[C@@H](O)C2O)C(O)[C@H]1O (stereo partly specified) | inactive
21 | O=c1[nH]cnc2c1ncn2[C@@H]1O[C@H](CO)[C@@H](O)[C@H]1O | inactive
22 | O=S(=O)(O)c1ccc(Nc2ncnc3c2ncn3[C@@H]2O[C@H](CO)[C@@H](O)[C@H]2O)cc1 | inactive
23 | COc1cc2nc(N3CCN(C)CC3)nc(NC3CCCCC3)c2cc1OC | inactive
24 | Nc1nc(Cl)nc2c1ncn2[C@@H]1O[C@H](COP(=O)(O)OP(=O)(O)OP(=O)(O)O)[C@@H](O)[C@H]1O | inactive
25 | OC[C@H]1O[C@@H](n2cnc3c(NC4CCCC4)ncnc32)[C@H](O)C1O (stereo partly specified) | inactive
26 | COc1cc2nc(N3CCOCC3)nc(NC3CCN(Cc4ccccc4)CC3)c2cc1OC | inactive
27 | Nc1nc(Cl)nc2c1ncn2[C@@H]1O[C@H](CO)[C@@H](O)[C@H]1O | inactive
28 | Nc1nc(=S)c2ncn([C@@H]3O[C@H](CO)[C@@H](O)[C@H]3O)c2[nH]1 | inactive
29 | Nc1ncnc2c1ncn2[C@H]1C[C@H](O)[C@@H](CO)O1 | inactive
30 | OC[C@H]1O[C@H](n2cnc3c(N[C@H]4CCC[C@@H]4O)ncnc32)[C@H](O)[C@@H]1O | inactive
31 | OC[C@H]1O[C@@H](n2cnc3c(NCc4ccccc4)ncnc32)[C@H](O)[C@@H]1O | inactive
32 | CSc1nc(N)c2ncn([C@@H]3O[C@H](COP(=O)(O)OP(=O)(O)OP(=O)(O)O)[C@@H](O)[C@H]3O)c2n1 | inactive
33 | CNc1ncnc2c1ncn2[C@@H]1O[C@H](COP(=O)(O)O)[C@@H](O)[C@H]1O | inactive
34 | COc1cc2c(NC3CCN(C)CC3)nc(N3CCCN(C)CC3)nc2cc1OCCOCCN(C)C | inactive
35 | COc1cc2c(NC3CCN(C)CC3)nc(N3CCCN(C)CC3)nc2cc1OCCOCCN1CCCC1 | inactive
36 | OC[C@@H]1O[C@@H](n2cnc3c(N[C@H]4CCC[C@@H]4O)ncnc32)[C@H](O)[C@H]1O | inactive

Reference: PubChem BioAssay AID1347145 (National Center for Advancing Translational Sciences (NCATS), 2019)
